The list is not random: actives were taken first. Their share in the collection is about 19%.
ELG1 repair inh: inhibitors of ELG1-dependent DNA repair in HEK293T cells; HEK293T ELG1-luciferase reporter, luminescence, 16 h; DNA damage induced by 5-fluorouridine; Potency, µM (series often up to 46.1 µM), actives largely listed as inhibitors; hit rate 2.3% among 330,000; AID 504467; note: nearly all actives have a fitted effect of over 55% in size
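Luminescence from the luciferase reporter, measured 30 min after ONE-Glo reagent at room temperature, was the read-out. Beforehand, 2,000 cells per well were exposed for 16 hr at 37 °C to 5-fluorouridine together with compound or vehicle.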
HT1080 IDH1KD tx: kills HT-1080 cells with IDH1 knockdown; HT-1080 IDH1 knockdown viability, ATP luminescence, 48 h; Potency, µM (top dose mostly 46.1 µM), most hits filed as cytotoxic; hit rate 2% among 360,000; AID 686971
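IDH1KD HT-1080 cells, 750/well, RPMI + 5% FBS; compound pinned after 2 h settling; 48 h, 37 °C; CellTiter-Glo luminescence; % activity normalised to DMSO and no-cell wells; curves fitted, classed by r2 and efficacy.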
TDP1 cell noCPT: qHTS for Inhibitors of human tyrosyl-DNA phosphodiesterase 1 (TDP1): qHTS in cells in absence of CPT; DT40 Tdp1-/- hTDP1 cells, no CPT, ATP luminescence, 48 h; Potency, µM (titrated, usually from 46.2 µM), usual class: inhibitors; hit rate 15% among 420,000; note: nearly all actives have a fitted effect of over 55% in size
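A cellular qHTS used chicken DT40 cells lacking endogenous Tdp1 but carrying stably transfected human TDP1. Compounds were applied without camptothecin, and cell growth kinetics were judged by ATP-dependent luminescence after ≥48 hr.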
HT1080NT lethal: kills 2HG-producing HT-1080-NT fibrosarcoma cells; HT-1080-NT fibrosarcoma viability, CellTiter-Glo ATP luminescence, 48 h; hit rate 1.6% among 360,000; Potency, µM (doses to about 46.1 µM), usual class: cytotoxic;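 note: NT is the 2HG producing partner of a matched IDH1 knockdown line; nearly all actives have a fitted effect of over 55% in size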
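HT-1080-NT; 750 cells/well; 5% FBS RPMI; 48 h compound, 37 degrees C; CellTiter-Glo luminescence; curve fitting and curve-class assignment.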
TDP1 cell CPT: DT40-hTDP1 cell growth loss with CPT. chicken DT40 Tdp1-/-;hTDP1 cells + 20 nM CPT, ATP luminescence, 48 h. Potency, µM (doses to about 46.2 µM), usual class: inhibitors. hit rate 12% among 420,000. AID 686979; note: nearly all actives have a fitted effect of over 55% in size
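Chicken DT40 Tdp1-/- cells stably complemented with human TDP1 were seeded at 400 cells/well in medium containing 20 nM camptothecin, exposed to pin-transferred compounds, and grown at 37 °C for at least 48 hr. Viability was read as ATP luminescence.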
IL1B secr inh: inflammasome signaling inhibition, IL-1 beta readout | THP-1 LPS/ATP IL-1B secretion, AlphaLISA, 16 h; active compounds read low | activity change, % at 57.5 µM | hit rate 4.7% among 360,000 | AID 743279; in the data active = activity change below about -50%; inconclusive = mostly about -30% to -49%
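Secreted IL-1B measured by AlphaLISA bead assay after 16 h compound exposure of THP-1 cells; compounds (final up to 57.5 uM) added 1 h before LPS (250 ng/mL) and ATP (1.25 mM) stimulation; lower signal means less secretion.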
Of the large screens only hits and unclear results are named; the others gave an inactive call. Unless noted, calls come from the whole dose curve; as a rule, active = well fitted curve in the direction sought with a large enough effect; inconclusive = small, poorly fitted or top-dose-only effect, or another doubt; inactive = no such curve, though single readings can be large; an effect the other way counts as inactive or inconclusive.

CN1CCCC(CN(C)C(=O)c2cnn(-c3nccc(-c4ccccc4C(F)(F)F)n3)c2C2CC2)C1 (stereo not drawn)	none (no result: ELG1 repair inh, HT1080 IDH1KD tx, HT1080NT lethal, IL1B secr inh)
CCOc1ccccc1CNC(=O)C(C)n1nc(C)c2c(C)n(-c3ccccc3)nc2c1=O (stereo not drawn)	ELG1 repair inh inconclusive, TDP1 cell noCPT inconclusive, TDP1 cell CPT 23.1µM
Cn1c(/C(C#N)=C(\O)c2ccc(Br)s2)nc2ccccc21	ELG1 repair inh inconclusive, TDP1 cell noCPT inconclusive
CCCNC(=O)C1Cc2cc(S(=O)(=O)N3CCCCCC3)ccc2N1C(C)=O (stereo not drawn)	none (no result: ELG1 repair inh, HT1080 IDH1KD tx, HT1080NT lethal, IL1B secr inh)
Cc1c(C#N)c(NC(=O)CCl)n(Cc2cccs2)c1C	ELG1 repair inh inconclusive, HT1080 IDH1KD tx inconclusive, TDP1 cell noCPT 2.6µM, HT1080NT lethal 16µM, TDP1 cell CPT 5.2µM, IL1B secr inh -105
N#CC(c1ccccc1)C(CC(=NO)c1ccccc1)c1ccccc1 (stereo not drawn)	TDP1 cell noCPT 10.3µM, HT1080NT lethal inconclusive, TDP1 cell CPT 23.1µM, IL1B secr inh inconclusive (no result: ELG1 repair inh)
COc1ccc(Cl)cc1Cn1c(C)c(C(=O)NCc2ccc3c(c2)OCCO3)sc1=O	TDP1 cell noCPT 18.4µM, TDP1 cell CPT inconclusive (no result: ELG1 repair inh)
O=[N+]([O-])c1cccc(COc2ccccc2CN2CCCCC2)c1	TDP1 cell noCPT inconclusive, TDP1 cell CPT inconclusive (no result: ELG1 repair inh)
Cc1cc(C)c(N(C(=O)Cn2nnc3ccccc32)C(C(=O)NC(C)(C)C)c2ccsc2)c(C)c1 (stereo not drawn)	TDP1 cell noCPT inconclusive, TDP1 cell CPT 16.4µM
Cc1ccc(CNC(=O)[C@H](C)N2C(=O)N3CCc4c([nH]c5ccccc45)[C@@]3(C)C2=O)cc1	ELG1 repair inh inconclusive, TDP1 cell noCPT inconclusive, TDP1 cell CPT inconclusive
CN(C)c1ccc(NC(=S)c2ccccn2)cc1	ELG1 repair inh inconclusive, HT1080 IDH1KD tx inconclusive, TDP1 cell noCPT 5.17µM, HT1080NT lethal inconclusive, TDP1 cell CPT 4.61µM
CCn1nc(C)c(CNCc2cn[nH]c2-c2cc3ccccc3o2)c1C	none
CN1CCCCC1CCN1c2ccccc2Sc2ccc(S(C)=O)cc21 (stereo not drawn)	HT1080 IDH1KD tx inconclusive, TDP1 cell noCPT inconclusive, HT1080NT lethal inconclusive, TDP1 cell CPT inconclusive, IL1B secr inh -51.8
COc1ccc(C2c3ccc4ccccc4c3Oc3ncn(CCO)c(=N)c32)cc1 (stereo not drawn)	HT1080 IDH1KD tx 12µM, TDP1 cell noCPT 26µM, HT1080NT lethal inconclusive, TDP1 cell CPT inconclusive, IL1B secr inh -100
CC(C)(C)OC(=O)N[C@@H](Cc1ccccc1)c1nnc(S(=O)(=O)Cc2ccccc2)o1	none (no result: HT1080 IDH1KD tx, TDP1 cell noCPT, HT1080NT lethal, TDP1 cell CPT, IL1B secr inh)
CCSc1ncc(Cl)c(C(=O)Nc2ccc(S(=O)(=O)N3CCCCC3CC)cc2)n1 (stereo not drawn)	TDP1 cell noCPT 6.51µM, TDP1 cell CPT 10.3µM (no result: ELG1 repair inh, HT1080 IDH1KD tx, HT1080NT lethal, IL1B secr inh)
CCc1ccc(CN(C(=O)c2cc(=O)c3ccc(C)cc3o2)C2CCS(=O)(=O)C2)cc1 (stereo not drawn)	TDP1 cell noCPT inconclusive, TDP1 cell CPT 16µM (no result: ELG1 repair inh, HT1080 IDH1KD tx, HT1080NT lethal, IL1B secr inh)
NC1=NC(c2ccccc2)N=C(Nc2ccccc2)N1 (stereo not drawn)	none (no result: HT1080 IDH1KD tx, TDP1 cell noCPT, HT1080NT lethal, TDP1 cell CPT, IL1B secr inh)
Cc1cccc(N2CCN(C(=O)CCCSc3nc4ccccc4[nH]3)CC2)c1C	ELG1 repair inh inconclusive, HT1080 IDH1KD tx inconclusive, TDP1 cell noCPT inconclusive, HT1080NT lethal inconclusive, TDP1 cell CPT 16.4µM, IL1B secr inh inconclusive
CCOc1ccc(/C=C/C(=O)c2ccccc2)cc1	ELG1 repair inh inconclusive, TDP1 cell noCPT inconclusive, TDP1 cell CPT inconclusive, IL1B secr inh inconclusive
COc1ccc(NC(=O)CS(=O)c2cccc(C(F)(F)F)c2)cc1 (stereo not drawn)	none
COc1ccc(OC)c(NC(=O)COC(=O)CCCN=C2NS(=O)(=O)c3ccccc32)c1	none
C(=Nc1cnc2ccccc2c1)c1ccnc2ccccc12	TDP1 cell noCPT 2.82µM, TDP1 cell CPT 2.82µM (no result: ELG1 repair inh, HT1080 IDH1KD tx, HT1080NT lethal, IL1B secr inh)
CCOC(=O)C(=Cc1ccc(N(C)C)cc1)C(=O)c1ccccc1	HT1080 IDH1KD tx inconclusive, TDP1 cell noCPT inconclusive, HT1080NT lethal inconclusive, TDP1 cell CPT 16µM, IL1B secr inh -75 (no result: ELG1 repair inh)
CC(C)c1ccc(C2C3=C(COC3=O)Nc3cc4c(cc32)OCO4)cc1 (stereo not drawn)	HT1080 IDH1KD tx 1.64µM, TDP1 cell noCPT 0.92µM, HT1080NT lethal 1.46µM, TDP1 cell CPT 0.651µM
